Source: PubChem
Only some compounds are listed: those with a hit (about 7.5% of all), similar ones and a draw of the others.
B2AR arrestin: agonists driving beta-arrestin recruitment to human beta2-adrenergic receptor; P07550; beta-arrestin recruitment to beta2AR, cell-based reporter; Potency, µM (top dose mostly 46.1 µM), most hits filed as activators; 0.02% of 330,000 active; note: nearly all actives have a fitted effect of over 65% in size
ELG1 DNA repair: inhibitors of ELG1-dependent DNA repair in HEK293T cells; HEK293T ELG1-luciferase reporter, luminescence, 16 h; DNA damage induced by 5-fluorouridine; Potency, µM (series often up to 46.1 µM), hits mostly inhibitors; 2.3% of 330,000 active; note: nearly all actives have a fitted effect of over 55% in size
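In this reporter screen, reduction of luminescence relative to DMSO vehicle indicated activity. Compounds and 5-fluorouridine were added together to 2,000 cells per well, incubated for 16 hr at 37 °C, then developed with ONE-Glo.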
RORg inh: ROR gamma (mouse) transcription inhibition; Potency, µM (top dose mostly 53.6 µM), usual class: inhibitors; AID 2551; 5.4% of 310,000 active; Drosophila S2 Gal4-RORgamma UAS-luciferase reporter, 20 h; P51450; note: nearly all actives have a fitted effect of over 60% in size
Target sequence (P51450 whole entry, looked up, the tested form may be a part): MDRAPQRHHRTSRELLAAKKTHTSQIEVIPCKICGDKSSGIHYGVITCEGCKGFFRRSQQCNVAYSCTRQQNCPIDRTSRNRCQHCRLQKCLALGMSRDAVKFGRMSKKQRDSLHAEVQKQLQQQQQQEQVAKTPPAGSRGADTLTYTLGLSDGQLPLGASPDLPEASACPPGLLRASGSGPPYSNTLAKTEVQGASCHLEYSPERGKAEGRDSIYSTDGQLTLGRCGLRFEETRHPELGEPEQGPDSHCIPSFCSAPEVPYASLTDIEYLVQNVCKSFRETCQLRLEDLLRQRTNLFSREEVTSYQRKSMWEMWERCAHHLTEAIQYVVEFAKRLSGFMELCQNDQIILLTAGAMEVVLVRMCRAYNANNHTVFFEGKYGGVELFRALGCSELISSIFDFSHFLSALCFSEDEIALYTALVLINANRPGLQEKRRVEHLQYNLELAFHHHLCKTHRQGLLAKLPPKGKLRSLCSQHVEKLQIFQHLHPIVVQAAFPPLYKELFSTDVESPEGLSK
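In this cell-based reporter format, copper sulfate (700 uM final) drives Gal4–ROR gamma fusion expression from a metallothionein promoter in Drosophila Schneider cells; compounds preincubated 1 hr, reporter read after 20 hr at ambient temperature.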
TSHR antagonist: human thyrotropin receptor antagonism. TSHR-expressing cells, TSH-stimulated cAMP HTRF, 2 h; hits give low values. 0.2% of 330,000 active. activity change, negative = inhibition, % at 11.5 µM. P16473;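 active = activity change below a set negative limit, meaning inhibition stronger than a set level, cut at about -70% in these data; inconclusive = activity change between two set negative limits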
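TSHR-expressing cells were treated with compounds, then stimulated with TSH at EC80 (4nM final) for 2 hours at 37 deg C. Cellular cAMP was measured by HTRF competition between lysate cAMP and cAMP-d2 for a cryptate-labelled anti-cAMP antibody.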
VP16 counter: inhibits Gal4-VP16 luciferase reporter, ROR gamma counter-screen; Drosophila S2 Gal4-VP16 UAS-luciferase, luminescence, 20 h; Potency, µM (titrated, usually from 53.6 µM), hits mostly inhibitors; 3.5% of 310,000 active;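 note: Gal4-VP16 expression switched on by copper sulfate through the metallothionein promoter; nearly all actives have a fitted effect of over 50% in size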
Large screens that a line does not name were inactive; ! = not active in a repeat. Unless noted, calls come from the whole dose curve; as a rule, active = well fitted curve in the direction sought with a large enough effect; inconclusive = small, poorly fitted or top-dose-only effect, or another doubt; inactive = no such curve, though single readings can be large; an effect the other way counts as inactive or inconclusive.

c1ccc(-c2oc3ncnc(NCCCn4ccnc4)c3c2-c2ccccc2)cc1	ELG1 DNA repair inconclusive, RORg inh 22.4µM, VP16 counter inconclusive
Cn1cc(/C=N/NC(=O)c2cccc([N+](=O)[O-])c2)c2ccccc21	ELG1 DNA repair inconclusive, RORg inh 0.501µM, VP16 counter inconclusive
CC(C)(C)OC(=O)C[C@@H]1C/C=C\C[C@H](CC(=O)N(CCO)Cc2ccccc2)C(=O)NC[C@@H](c2ccccc2)OC1=O	none (no result: RORg inh, VP16 counter)
CCN(CC)S(=O)(=O)c1cccc(-c2nnc(SCCCC(=O)c3ccc(F)cc3)o2)c1	ELG1 DNA repair 16.4µM, RORg inh inconclusive
CC(C)(CS)C(=O)N1CCC[C@H]1C(=O)O	none (no result: B2AR arrestin, ELG1 DNA repair, TSHR antagonist)
CNc1ccc(C(=O)Oc2cc(O/N=[N+](\[O-])N(C)C)c([N+](=O)[O-])cc2[N+](=O)[O-])cc1	none (no result: B2AR arrestin, ELG1 DNA repair, TSHR antagonist)
c1ccc(Cn2c(NCc3ccncc3)nc3ccccc32)cc1	ELG1 DNA repair inconclusive
CCCn1c(NC(=O)C2CCN(S(=O)(=O)c3cccs3)CC2)nc2ccccc21	RORg inh 1.4µM, VP16 counter 4.5µM
COC(=O)CN(c1ccc(C)cc1)S(=O)(=O)c1ccc2c(c1)n(C)c(=O)c(=O)n2C	TSHR antagonist -95.6
COC(=O)c1sccc1NC(=O)C1CC1	none
COc1cccc(NC(=S)N(CCc2c(C)[nH]c3ccc(C)cc23)Cc2cccs2)c1	ELG1 DNA repair inconclusive, VP16 counter inconclusive
COc1ccc(-n2cc(-c3ccccc3)c3c(NCCOCCO)ncnc32)cc1	ELG1 DNA repair inconclusive
CN(C)C(=O)c1ccc(-c2cncnc2Nc2ccc(F)cc2)cc1	none (no result: B2AR arrestin, ELG1 DNA repair, TSHR antagonist)
COc1cc(OC)c(OC)cc1/C=C/C(=O)c1ccc(NS(=O)(=O)c2ccc(C)cc2)cc1	ELG1 DNA repair 15µM, RORg inh inconclusive
CCOc1ccc(OCc2cccc(C(=O)O)c2)cc1	ELG1 DNA repair inconclusive, RORg inh 1.6µM, VP16 counter inconclusive
C[C@H](O/N=C1/[C@H]2O[C@@H]2[C@@H](O)[C@H]2[C@H]1CCn1c(=O)n(-c3ccccc3)c(=O)n12)c1cn([C@H](CO)Cc2ccccc2)nn1	none (no result: B2AR arrestin, ELG1 DNA repair, TSHR antagonist)
COc1ccccc1CCn1c(=O)c(-c2ccc(F)c(F)c2)nc2cncnc21	none (no result: B2AR arrestin, ELG1 DNA repair, TSHR antagonist)
COc1ccc(-c2c(C)nc3c(-c4ccsc4)cnn3c2N)cc1	ELG1 DNA repair inconclusive, VP16 counter inconclusive
CC(C)(C)OC(=O)NCCCC[C@H](NC(=O)c1nc[nH]c1C(=O)N[C@@H](CCCCNC(=O)OC(C)(C)C)C(=O)OC(C)(C)C)C(=O)OC(C)(C)C	ELG1 DNA repair 9.2µM, RORg inh inconclusive
COCCN1C(=S)N[C@@H](c2cccc(F)c2)C(C(=O)OC)=C1C	RORg inh 3.5µM!, VP16 counter 11µM!
Cc1ccc(C(NC(=O)c2cccc(S(=O)(=O)N3CCN(C)CC3)c2)c2ccccc2)cc1 (stereo unspecified)	none (no result: RORg inh, VP16 counter)
CCN1CCN(C(=O)/C=C/c2c(F)cccc2Cl)CC1	none
O=C(CSc1nnc(-c2ccccc2F)n1C1CC1)Nc1cccnc1Cl	ELG1 DNA repair inconclusive, RORg inh inconclusive, VP16 counter 40µM
COc1cccc([C@@H]2Oc3ccc(OC)cc3C[C@H]2OC(=O)N[C@H]2CCCc3ccccc32)c1	none (no result: B2AR arrestin, ELG1 DNA repair, TSHR antagonist)
COc1ccc(S(=O)(=O)N(C)c2ccc(C(=O)Nc3cccnc3)cc2)cc1OC	ELG1 DNA repair 21µM
Oc1ccc(/C=C/c2ccc3ccccc3n2)cc1	ELG1 DNA repair inconclusive, RORg inh 7.9µM, VP16 counter 11µM
N#Cc1ccccc1COc1ccc(/C=C/C(=O)O)cc1	RORg inh 0.18µM, VP16 counter 0.71µM
CC1CSc2n(-c3cccc(C(F)(F)F)c3)cc(-c3ccccc3)[n+]21 (stereo unspecified)	ELG1 DNA repair inconclusive
O=C(NC(=S)N1CCCCC1c1cccnc1)c1ccc(Br)cc1 (stereo unspecified)	RORg inh 0.5µM, VP16 counter 1.3µM
Cn1nc(C(C)(C)C)cc1C(=O)Sc1cccc(Br)c1	RORg inh inconclusive
O=C(CSCc1nc2ccccc2[nH]1)N1CCN(c2cccc(Cl)c2)CC1	ELG1 DNA repair inconclusive, RORg inh 11.2µM, VP16 counter inconclusive
Cn1c(Cc2c[nH]c3ccccc23)n[nH]c1=S	ELG1 DNA repair inconclusive
COc1ccc(-n2ncc3c(N4CCN(c5cccc(C)c5C)CC4)ncnc32)cc1	none
CCCOc1cccc(C(=O)NC(=S)Nc2ccc(N3CCN(C)CC3)cc2)c1	none
C=C(C)Cn1c(CCn2c3ccccc3c3ccccc32)n[nH]c1=S	RORg inh inconclusive, VP16 counter 1µM
COC(=O)c1ccc(Oc2c(Cl)cccc2[N+](=O)[O-])cc1	RORg inh 7.9µM
COc1ccccc1OCC(=O)NNC(=O)C1CCN(c2ncnc3sc(C)c(C)c23)CC1	ELG1 DNA repair inconclusive (no result: RORg inh, VP16 counter)
CCOc1ccc2nc(N3CCC(C(=O)N4CCN(c5ccccn5)CC4)CC3)sc2c1	ELG1 DNA repair 11.6µM, RORg inh inconclusive
COc1ccc(/C=C/C(=O)CC(=O)/C=C/c2cccc(O)c2OC)cc1O	RORg inh 6.3µM (no result: B2AR arrestin, ELG1 DNA repair, TSHR antagonist)
CCOc1ccc(/C=N/NC(=O)Cc2ccccc2)cc1CN1CC2CC(C1)c1cccc(=O)n1C2 (stereo unspecified)	ELG1 DNA repair inconclusive (no result: RORg inh, VP16 counter)
CN1C(=O)C[C@H](C(=O)O)[C@@H]1c1cccnc1	none (no result: B2AR arrestin, ELG1 DNA repair, TSHR antagonist)
O=C(CCN1C(=O)c2ccccc2S1(=O)=O)Nc1ccc2c(c1)OCCO2	RORg inh inconclusive
C=CCn1c(SCc2nc3cc(C(=O)OC)ccc3c(=O)[nH]2)nc2sc(CC)cc2c1=O	ELG1 DNA repair 8.2µM
CC(C(=O)O)c1ccc2c(c1)Cc1cccnc1O2 (stereo unspecified)	none (no result: B2AR arrestin, ELG1 DNA repair, TSHR antagonist)
N#CC1=C2SCN(c3ccccc3)CN2C(=O)CC1c1c(Cl)cccc1Cl (stereo unspecified)	B2AR arrestin inconclusive, ELG1 DNA repair inconclusive, RORg inh 16µM, VP16 counter inconclusive
COc1ccc(C(=O)Oc2c(OC)cc(C(=S)N3CCOCC3)cc2OC)cc1	ELG1 DNA repair inconclusive
Cc1cc(C)n2nc(SCC(=O)Nc3ccc(O)cc3)nc2n1	none
Cc1ccnc(SCc2cc(=O)c(OC(=O)c3ccc(Cl)c([N+](=O)[O-])c3)co2)n1	ELG1 DNA repair 20.6µM, RORg inh 10µM, VP16 counter 11.2µM
CC(C)c1nnc(NC(=O)CSc2nnc(-c3ccco3)o2)s1	RORg inh 11µM, VP16 counter 18µM
CCn1c(CCCOc2ccc(Cl)cc2Cl)n[nH]c1=S	RORg inh 2.8µM, VP16 counter 3.2µM
Cc1cnc(CNc2ncnc3ccc(-c4ccoc4)cc23)cn1	none (no result: B2AR arrestin, ELG1 DNA repair, TSHR antagonist)
Cc1ccc(S(=O)(=O)NCC(=O)N/N=C/c2ccc(Cl)cc2Cl)cc1	RORg inh inconclusive, VP16 counter inconclusive
Cc1ccc(NC(=O)CNc2cccc(Br)c2)cc1S(=O)(=O)N1CCOCC1	ELG1 DNA repair 23µM (no result: RORg inh, VP16 counter)
O=c1c2ccccc2nc(/C=C/c2ccc([N+](=O)[O-])o2)n1CCCO	ELG1 DNA repair 15µM, RORg inh 8.9µM, VP16 counter 7.1µM
COc1ccc(C(C(=O)NC(C)(C)C)N(C(=O)CCC(=O)Nc2ccccn2)C2CCCCC2)cc1 (stereo unspecified)	ELG1 DNA repair inconclusive
